# Assay outcomes as filed in PubChem BioAssay.
# Shown are actives, neighbours in structure and some others; about 7.1% of the full set was active somewhere.
# S2 tox: viability counter-screen for ATXN expression inhibitors; 400,000 tested, 0.49% active; Potency, µM (series often up to 56.7 µM), actives largely listed as cytotoxic; S2 cells (HEK-293 line with an ATXN2-luciferase reporter) viability, CellTiter-Fluor protease fluorescence, 24 h; AID 651635; also: potency is read from the fitted curve at half-maximal effect; nearly all actives have a fitted effect of over 40% in size
# MCF10A rerep: induces DNA re-replication in MCF 10a normal breast cells. MCF 10A DNA re-replication, Hoechst nuclear intensity, 48 h. Potency, µM (titrated, usually from 46.1 µM), inactives show top-dose activity, positive = re-replication, actives largely listed as activators. 350,000 tested, 2.9% active; also: potency is read from the fitted curve at half-maximal effect; % of control where 0% means no effect; nearly all actives have a fitted effect of over 50% in size
# PINK1 expr mod: changes PINK1 expression. PINK1 immunofluorescence, high-content cytometry, 24 h. AID 624263. 410,000 tested, 0.2% active. Potency, µM (titrated, usually from 76.6 µM), inactives show at the top dose activation (PINK1 increase), actives largely listed as activators; active = well fitted activation curve with a large enough effect; inconclusive = small, poorly fitted or top-dose-only effect; cell line not stated here; also: potency is read from the fitted curve at half-maximal effect; % of control where 0% means no effect; nearly all actives have a fitted effect of over 65% in size
#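 Decision-based qHTS: stable cells, 24 h exposure to five compound concentrations, CCCP as control. Fixed cells stained for PINK1 plus nuclear, mitochondrial and cell markers, cytometer read.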
# IL1B secr inh: inhibitors of inflammasome signaling (IL-1 beta secretion); 360,000 tested, 4.7% active; activity change, % at 57.5 µM; THP-1 LPS/ATP IL-1B secretion, AlphaLISA, 16 h; stronger effect = lower value; AID 743279; in the data active = activity change below about -50%; inconclusive = mostly about -30% to -49%; also: % is scaled to controls: 0 for no effect and ±100 for the full control effect
#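 Secreted IL-1B measured by AlphaLISA bead assay after 16 h compound exposure of THP-1 cells; compounds (final up to 57.5 uM) added 1 h before LPS (250 ng/mL) and ATP (1.25 mM) stimulation; lower signal means less secretion.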
# SW480 rereplic: inducers of DNA re-replication in SW480 colon cancer cells | SW480 DNA re-replication, Hoechst DNA content imaging, 48 h | Potency, µM (titrated, usually from 46.1 µM), inactives show at the top dose re-replication activation, hits mostly activators | 340,000 tested, 1.8% active | AID 624297; also: potency is read from the fitted curve at half-maximal effect; % of control where 0% means no effect; nearly all actives have a fitted effect of over 55% in size
#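 Hoechst fluorescence of nuclei (405 nm excitation, 500-530 nm emission) measured by plate-scanning imager after 48 hr compound exposure at 37 C; re-replication scored as increased number of nuclei with elevated intensity.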
# ATXN2 expr inh: reduces ATXN2 reporter expression in HEK-293 cells; Potency, µM (titrated, usually from 57 µM), for inactives: at the top dose activity change, negative = inhibition, usual class: inhibitors; 360,000 tested, 0.72% active; HEK-293 ATXN2-luciferase reporter, luminescence, 24 h; also: potency is read from the fitted curve at half-maximal effect; % is scaled to controls: 0 for no effect and ±100 for the full control effect; nearly all actives have a fitted effect of over 55% in size
#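 ATXN2-luciferase reporter cells (luciferase flanked by upstream and downstream ATXN2 gene portions) were treated 24 h at 37 °C with compounds at up to 57 uM. SteadyGlo luminescence gave expression; GF-AFC fluorescence gave viability.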
# An asterisk follows results filed as active; i = inactive; ? = inconclusive; / = no result given; [ ] = remark or other dose. Unless noted, calls follow the shape of the dose curve; as a rule, active = well fitted curve in the direction sought with a large enough effect; inconclusive = small, poorly fitted or top-dose-only effect, or another doubt; inactive = no such curve, though single readings can be large; an effect the other way counts as inactive or inconclusive.
SMILES,S2 tox,MCF10A rerep,PINK1 expr mod,IL1B secr inh,SW480 rereplic,ATXN2 expr inh
CC1CCCCN1CCNC(=O)c1cc2c(=O)n(C)c3ccccc3c2n1C (configuration not stated),?,?,5%,-55*,-1%,-26%
CC(=O)N1c2ccc(S(=O)(=O)NCC3CCC(C(=O)Nc4cc(C)ccc4C)CC3)cc2CC1C (configuration not stated),/,/,1%,/,/,/
C[C@@H](C(=O)Nc1ccc2ccccc2c1)[C@H]1C[C@]1(C)[C@H](NP(=O)(c1ccccc1)c1ccccc1)c1ccccc1,/,21%,/,/,23µM*,/
COc1cc(=O)n2c(c1C(=O)N(C)Cc1cscn1)CCN(C(=O)c1cccc(C)c1C)CC2,i,/,0%,/,/,/
Cc1nc2c(OCc3ccc(C(F)(F)F)cc3)cccn2c1N(C)Cc1cccs1,32µM*,/,?,-84*,/,?
CCOC(=O)C(=Cc1ccc(-n2cncn2)cc1)C(=O)OCC,?,4.6µM*,?,-99*,16µM*,?
O=C(NCc1ccncc1)c1cnn(-c2nccc(-c3cc4ccccc4o3)n2)c1C1CC1,?,/,5%,/,/,/
NC(=O)c1nc(Nc2ccccc2)sc1NC(=O)c1ccccc1Br,/,/,3%,/,/,/
COCc1c(C(=O)N2CCN(C3CCCC3)CC2)cnn1-c1nccc(-c2cc(C)sc2C)n1,i,/,0%,/,/,/
Cc1cc(C)c(NC(=O)c2c(C)oc3c2C2=NCCN2C=N3)c(C)c1,i,/,1%,/,/,-16%
CC(=O)Oc1ccc(/C=N/NC(=O)c2ccc(N(C)S(=O)(=O)c3ccccc3)cc2)cc1,i,?,1%,3,-4%,4%
O=C(Cn1c(=O)oc2cc(S(=O)(=O)NCc3ccccc3)ccc21)N(CCO)Cc1ccccc1,/,/,-1%,/,/,/
Cc1cccc(NC(=S)N/N=C/c2cccn2Cc2ccc(F)cc2)c1,i,8.2µM*,29%,7,13%,10%
O=C(Nc1nc(-c2ccccc2)cs1)c1ccc2c(=O)n3c(nc2c1)CCCCC3,?,18µM*,3%,-15,-7%,14µM*
CO[C@H]1[C@H](NC(=O)c2ccco2)c2ccccc2C12CCN(Cc1cc(Cl)ccc1O)CC2,?,/,0%,/,/,/
COC(=O)c1c(NC(=O)COC(=O)c2ccc(O)cc2)sc2c1CCCCC2,?,13µM*,5%,-79*,?,?
Cc1cccc(COc2ccc(/C=N/NC(=O)c3nnn(-c4nonc4N)c3COc3ccc(F)cc3)cc2)c1,?,15µM*,0%,-13,?,-33%
CCOc1ccc(N=c2scc(-c3ccccc3)n2CCO)cc1,i,-5%,5%[38.3 µM],-66*,1%,30%
Cc1ccc(CNC(=O)c2nn(C)c3c2CS(=O)(=O)c2ccccc2-3)cc1,i,0%,1%,-53*,-6%,0%
O=C(NCc1ccccc1)c1cc(C2CCCN(S(=O)(=O)c3cccs3)C2)on1 (configuration not stated),i,/,-1%,-59*,/,-8%
CCN(c1ccccc1)S(=O)(=O)c1ccc(Cl)c(NC(=O)CSc2ncn[nH]2)c1,i,16%,3%,-4,2%,-13%
COc1ccc(-n2nnnc2S(=O)(=O)CC(=O)N2CCCCC2)cc1,10µM*,7.3µM*,0%,-110*,16%,13µM*
Fc1ccc(COc2ccc(Br)cc2CNCC2CCCO2)cc1 (configuration not stated),i,?,17%,-74*,62%,?
CCOC(=O)C(C(=O)OCC)C(Nc1ccc(Br)cc1)c1ccccc1 (configuration not stated),i,?,7%[38.3 µM],-71*,?,-25%
CCCN(C(=O)Cn1ncc2c([nH]c3ccccc32)c1=O)c1ccc(F)cc1,i,/,3%,/,/,-8%
CC(C)Cc1nc2cc(NS(=O)(=O)N(C)C)cc(C(=O)N3CCc4sccc4C3)c2n1C,?,/,0%,/,/,/
